Here are results for 40 compounds from PubChem BioAssay (Tox21).

Calls of active or inactive are those of the source. The call rests on the fitted dose curve.
On the % scale 0 is the no-effect control and ±100 the full control effect.

The assay in a line: qHTS assay to identify small molecule agonists of the sonic hedgehog signaling (Shh) pathway (AID 1259368).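 Further: NIH/3T3-derived 3T3Gli1-Luc cells carrying a stable Gli1-driven firefly luciferase reporter; nearly all actives have a fitted effect of over 15% in size.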 To be noted: NIH/3T3 Gli1-Luc reporter, luciferase, 24 h, hits give high values; series mostly up to 92.4 µM; activity change: at the top concentration. The source says: National Center for Advancing Translational Sciences [NCATS]
NIH Chemical Genomics Center [NCGC]
U.S. Environmental Protection Agency [EPA]
National Institutes of Environmental Health Sciences [NIEHS]
National Toxicology Program [NTP]
The sonic hedgehog (Shh) pathway is essential for normal embryonic development. Dysregulation of the Shh pathway can cause severe developmental defects in organs. Therefore chemicals that interfere with the pathway are potential developmental toxicants. A cell line designated 3T3Gli1-Luc (DMB/OARSA/CFSAN/FDA, Laurel, MD), a NIH/3T3 derived clone containing stably integrated Gli1-Luc reporter is used to detect chemical interference of the Shh pathway, by changes in the expression of the firefly Luc gene under the control of the Gli1 transcriptional response element. This cell line was used to screen Tox21 libraries for identifying and prioritizing the potential developmental toxicants that interfere Shh pathway.
3T3 Gli1-Luc cells were dispensed at 2,000 per well in 5uL of culture medium into white solid bottom 1536-well plates (Greiner Bio-One, Monroe, NC) using a Multidrop Combi (Thermo Scientific, Waltham, MA) dispenser. The assay plates were incubated at 37 C and 5% CO2 for 4hr, and then 23nL of compounds dissolved in DMSO and positive control were transferred using a Pintool station (Wako, San Diego, CA). The assay plates were incubated at 37C and 5% CO2 for 24hr. For luciferase read, 4uL of Amplite Luciferase reporter gene assay reagent (AAT Bioquest, Inc. Sunnyvale, CA) was added to each well of the assay plates using Flying Reagent Dispenser (FRD, Aurora Discovery, San Diego, CA) and incubated at room temperature for 30min. The luminescence signal was measured using a ViewLux plate reader (Perkin Elmer, Shelton, CT).
For the compound `CCCc1ccccc1`, the “activity change” value was 0.0397% (inactive).
The figure for `O=C(c1ccc(O)cc1)c1ccc(O)cc1` is 3.48% (inactive); for `CC[C@H](C)[C@H](N)C(=O)O` it is -0.0271% [at 42.5 µM] (inactive).
To `CCCCCCCCC(CO)CCCCCC` (stereo not given) belongs -0.701% (inactive).
`CCCCOC(O)CC` (stereo not given): the “activity change” value is 0.685% (inactive).
To `O=S1(=O)c2cccc3cccc(c23)N1CCCN1CCN(c2ccc(F)cc2)CC1` belongs -0.122% [at 42.5 µM] (inactive); to `COc1ccc([C@@H]2Sc3ccccc3N(CCN(C)C)C(=O)[C@@H]2OC(C)=O)cc1`, -0.17% [at 42.5 µM] (inactive).
Consider `C=CC(C)(CCC=C(C)C)OC(=O)c1ccccc1` (stereo not given), for which the “activity change” value is -0.113% (inactive).
To `OC(CCN1CCCCC1)(c1ccccc1)C1CCCCC1` (stereo not given) belongs -1.16% [at 42.5 µM] (inactive).
To `O=[N+]([O-])c1cc[n+]([O-])cc1` belongs -13.3% (inactive); to `CC(C)(C)C1CCCCC1O` (stereo not given), 2.31% (inactive); to `CC(C)CC=O`, 1.38% (inactive).
To `C=C(C)C(=O)OCCOc1ccccc1` belongs 0.137% (inactive); to `NC[C@H]1O[C@H](O[C@H]2[C@H](O)[C@@H](O[C@H]3O[C@H](CO)[C@@H](O)[C@H](N)[C@H]3O)[C@H](N)C[C@@H]2N)[C@H](O)[C@@H](O)[C@@H]1O`, 1.6% [at 8.39 µM] (inactive); to `NCc1ccccc1`, 2.8% (inactive).
On to `CC(=O)O[C@@H]1C(=O)O[C@@H]2[C@H]1OC(=O)[C@@H]2OC(C)=O`, for which the “activity change” value was 0.117% [at 42.5 µM] (inactive).
The figure for `O=C(Cl)c1c(Cl)cccc1Cl` is 0.63% (inactive).
To `OCCC1CCCCN1` (stereo not given) belongs 0.407% (inactive); to `NC(N)=N/N=C/c1c(Cl)cccc1Cl`, -1.22% [at 42.5 µM] (inactive).
To `NC(=S)N/N=C/c1cccnc1` belongs -0.237% [at 42.5 µM] (inactive); to `O=S1(=O)N=C(O)c2ccccc21`, -1.76% [at 42.5 µM] (inactive).
Take `O=C(Cl)c1ccc([N+](=O)[O-])cc1`: the “activity change” value was -3.94% (inactive).
The figure for `CCCCCCCCCCCCCCCC(=O)OC/C=C(C)/C=C/C=C(C)/C=C/C1=C(C)CCCC1(C)C` is -0.105% (inactive).
To `O=C(O)Cc1cc(I)c(Oc2ccc(O)c(I)c2)c(I)c1` belongs -1.99% (inactive); to `C1=Cc2ccccc2C1`, 0.38% (inactive); to `CCCCOC(=O)/C=C\C(=O)OCCCC`, -4.11% (inactive).
The figure for `CCN(CC)CCc1nc(-c2ccccc2)no1` is -0.831% [at 42.5 µM] (inactive); for `Cc1ccccc1N=Nc1ccc(N=Nc2c(O)ccc3ccccc23)c(C)c1` it is 0.0184% [at 42.5 µM] (inactive).
For `C=C(C)C(=O)OC(C)C`, the “activity change” value is -0.133% (inactive).
To `Nc1nc(CC(=O)O)cs1` belongs 0.513% (inactive); to `COCCO`, 0.104% (inactive); to `O=C1[C@H](CC[C@H](O)c2ccc(F)cc2)[C@@H](c2ccc(O)cc2)N1c1ccc(F)cc1`, -1.06% [at 42.5 µM] (inactive).
The figure for `CCN(CC)CCNC(C(=O)OCCC(C)C)c1ccccc1` (stereo not given) is -0.105% [at 42.5 µM] (inactive); for `N#CCc1cccc(C(F)(F)F)c1` it is 0.262% (inactive); for `C[C@H](CCC(=O)O)[C@H]1CC[C@H]2[C@@H]3[C@H](O)C[C@@H]4C[C@H](O)CC[C@]4(C)[C@H]3CC[C@]12C` it is -1.94% (inactive).
The figure for `C1CCC2OC2C1` (stereo not given) is -0.15% (inactive); for `S=C(S)NCCNC(=S)S` it is -0.0837% (inactive).
As for `CCCCCCCCN(C)C`, the “activity change” value is 0.494% (inactive).
As to `COc1ccccc1OC(=O)Oc1ccccc1OC`, the “activity change” value is -0.0329% [at 42.5 µM] (inactive).
In the case of `Cc1c(Cn2ccnc2)c2ccccc2n1CCC(=O)O`, the “activity change” value was -0.671% [at 42.5 µM] (inactive).
